Assay results as given in PubChem BioAssay AID624330 (Southern Research Specialized Biocontainment Screening …, 2012).
The whole screen tested about 340,000 compounds, of which about 2,100 (0.62%) were called active.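 How the source made its calls: active means first-screen hits whose inhibition reached a set limit at any dose in the follow-up dose series; inconclusive means inhibition above the set first-screen limit but never retested; inactive means the rest.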 The list is a sample of the results. Potency and affinity values are given separately.

The compounds below were run against Rac GTPase-activating protein 1 (Homo sapiens) (UniProt Q9H0H5) (assay: blockers of MgcRacGAP-driven Rac1 GTP hydrolysis – biochemical, ADP Hunter fluorescence, primary and confirmatory, confirmation (AID 624330;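 further: fluorescence reports GDP produced by GAP-driven GTP hydrolysis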)). Conditions: MgcRacGAP-stimulated Rac1 GTP hydrolysis, at 30 µM, active compounds read high, GST-tagged Rac1 F28L mutant substrate.
Rac GTPase-activating protein 1 (Homo sapiens), sequence (Q9H0H5 whole entry, looked up): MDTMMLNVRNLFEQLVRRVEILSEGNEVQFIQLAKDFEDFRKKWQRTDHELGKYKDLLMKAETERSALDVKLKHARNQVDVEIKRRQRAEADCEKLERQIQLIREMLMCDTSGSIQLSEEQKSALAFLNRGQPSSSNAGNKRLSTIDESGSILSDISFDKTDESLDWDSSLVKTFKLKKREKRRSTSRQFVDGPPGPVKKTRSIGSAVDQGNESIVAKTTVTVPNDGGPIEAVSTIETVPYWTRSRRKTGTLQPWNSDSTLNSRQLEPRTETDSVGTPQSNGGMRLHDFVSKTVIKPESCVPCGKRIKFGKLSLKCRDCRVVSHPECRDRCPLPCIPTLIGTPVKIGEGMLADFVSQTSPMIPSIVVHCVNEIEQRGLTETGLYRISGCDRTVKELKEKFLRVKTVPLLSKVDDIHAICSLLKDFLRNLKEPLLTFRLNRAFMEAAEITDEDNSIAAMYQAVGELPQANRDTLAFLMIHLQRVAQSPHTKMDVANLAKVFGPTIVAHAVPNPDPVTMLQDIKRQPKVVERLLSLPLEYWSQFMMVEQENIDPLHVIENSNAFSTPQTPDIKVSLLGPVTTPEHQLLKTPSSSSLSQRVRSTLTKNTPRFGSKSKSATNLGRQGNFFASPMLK

inhibition, inactive:
CCN(CC)CCNC(=O)NC(=O)c1ccc(Cl)cc1 -9.05%
O=C(NCc1ccccc1F)C(=O)NCC1OCCCN1S(=O)(=O)c1cccs1 (centres undefined) -0.33%
COc1ccc(NC(=O)COc2nsnc2N2CCCCC2)cc1 17.2%
Cc1ccc(N(Cc2ccc(C(=O)NCC3CCCO3)cc2)S(C)(=O)=O)cc1C (centres undefined) -2.07%
CC(=O)NC1C(Oc2ccc(C=O)cc2)OC(COC(C)=O)C(OC(C)=O)C1OC(C)=O (centres undefined) 0.46%
COc1ccc(O[C@@H]2O[C@H](COC(C)=O)[C@@H](OC(C)=O)[C@H](OC(C)=O)[C@H]2NC(C)=O)cc1 5.33%
O=C(NCc1ccc(F)cc1F)Nc1cnccc1C(F)(F)F 0.3%
CC1(c2nnc(-c3ccccc3)o2)CC(c2c(Cl)cccc2Cl)=NO1 (centres undefined) 7.59%
C(=N\N1CCN(c2ccccc2)CC1)/c1ccccc1 9.75%
Cc1ccc(/C=N/N2CCN(c3ccccc3)CC2)cc1 14.1%
C(=N\N1CCN(c2ccccn2)CC1)/c1ccccn1 13.7%
Cc1ccc(/C=N/N2CCN(c3ccccn3)CC2)cc1 6.1%
COc1ccc(CCNC(=O)C2CCN(S(=O)(=O)c3ccc(OC)c(OC)c3)CC2)cc1OC 1.02%
CCCOc1ccc(C2C(C(=O)c3ccc(C)o3)=C(O)C(=O)N2Cc2ccco2)cc1 (centres undefined) 9.74%
O=[N+]([O-])c1ccc(NN=C(C2CC2)C2CC2)c([N+](=O)[O-])c1 9.77%
COC(=O)c1sc2nc(-c3ccccc3)nc(N3CCN(C)CC3)c2c1C 6.27%
COc1ccccc1N1C(=O)CC(Sc2ccccc2N)C1=O (centres undefined) 2.06%
COc1ccc(C(=O)Nc2c(O)ccc3ccccc23)cc1OC 9.73%
COc1cc2ccc(C(C)=O)c(O)c2cc1OC 8.81%
COc1ccc(Cc2c3cc(OC)c(OC)cc3cc[n+]2C)cc1OC -5.7%
COc1cc2ccc(=O)oc2cc1O 16.3%
O=C(CN(Cc1ccc(Cl)cc1)C(=O)CN1C(=O)COc2ccccc21)NC1CCCC1 8.29%
O=C(Nc1cccc(F)c1)Nc1ccc(Cl)cn1 0.09%
CC(=C/c1ccccc1)/C=N/N1CCN(Cc2ccc(C)cc2)CC1 7.95%
CCOC(=O)[C@H](O)[C@@H](O)c1cccc([C@H](O)[C@@H](O)C(=O)OCC)c1 11.8%
CN(Cc1ccccc1)C(=O)c1cc(-c2ccc(Br)cc2)on1 7.89%
Cc1ccc(CSc2nnc(NC(=O)Cn3cnc4ccccc4c3=O)s2)cc1 -8.67%
CCOC(=O)c1c(-c2ccc(-c3ccccc3)cc2)csc1NC(=O)CCN1CCOCC1 -2.88%
CCOC(=O)c1c(-c2ccccc2)csc1NC(=O)CCN1CCOCC1 18.3%
COC(=O)Cn1c(=NC(=O)C2COc3ccccc3O2)sc2cc(S(N)(=O)=O)ccc21 (centres undefined) 3.94%
COC(=O)c1cc(-c2ccc(Cl)cc2)n(-c2ccc(S(N)(=O)=O)cc2)n1 5.18%
O=S(=O)(N/N=C/c1ccc2c(c1)OCCO2)c1ccccc1 9.57%
COC(=O)c1cc(S(=O)(=O)NCc2ccccc2)c[nH]1 11.6%
COc1cc(O)cc2cc3c(c(O)c12)C(=O)CC(C)(O)O3 (centres undefined) -0.09%
CCOc1ccc(S(=O)(=O)n2c([N+](=O)[O-])cnc2C)c(C)c1C 6.34%
Cc1[nH]c(=S)c(C#N)c(C)c1CC(=O)c1ccc(Br)cc1 8.21%
O=C(CN1C(=O)c2ccccc2S1(=O)=O)c1ccc(F)c(F)c1 -3.06%
O=C(CN1C(=O)c2ccccc2S1(=O)=O)c1ccccc1 8.2%
COCCN(C(=O)CSc1nnc(C)n1-c1ccccc1)c1c(N)n(Cc2ccccc2)c(=O)[nH]c1=O 9.16%
Cc1cc(OCC(=O)NCc2ccccn2)c2c(C)cc(=O)oc2c1 2.23%
CN(C)C/C=C(/c1ccc(Br)cc1)c1cccnc1 3.6%
CN(C)CCCO/N=C(\c1ccccc1)c1ccncc1 24.4%
CC(C)c1ccc(NC(=O)NCc2ccccn2)cc1 8.07%
C[C@H](CO)N1C[C@H](C)[C@@H](CN(C)C(=O)Nc2ccc(C(F)(F)F)cc2)Oc2ccc(NC(=O)CCC(F)(F)F)cc2C1=O 5.69%
COCC(C)OC(=O)C(C#N)c1nc2ccccc2nc1N1CCN(Cc2ccccc2)CC1 (centres undefined) 6.54%
O=C(CCn1cnc2ccccc21)N/N=C/c1ccccc1O 0.87%
O=C(Cn1cc(C(F)(F)F)ccc1=O)N/N=C/c1ccc(Cl)cc1 11.1%
O=C(Cn1cc(C(F)(F)F)ccc1=O)N/N=C/c1ccc(F)cc1 -1.82%
COc1ccc(/C=N/NC(=O)CCn2nc(C)cc2C)cc1O 26.5%
COc1ccc(/C=N/NC(=O)CCn2nc(C)cc2C)cc1 -2.7%
Cc1cc(C)n(CCC(=O)N/N=C/c2ccc(O)cc2O)n1 -27.4%
O=C(CCn1cnc(-c2ccccc2)c1-c1ccccc1)N/N=C/c1ccc(O)cc1 27.5%
Cc1cc(C)n(CCC(=O)N/N=C/c2ccccc2O)n1 3.84%
O=C(Nc1ccc(C(=O)N2CCCCC2)cc1)c1ccc([N+](=O)[O-])cc1 1.12%
Cc1ccccc1-c1cc(C(=O)O)nn1CC1CC(c2cccc([N+](=O)[O-])c2)=NO1 (centres undefined) 4.15%
COc1ccc(CCNC(=O)c2cc(C3CC3)nc3c2cnn3C(C)C)cc1 1.51%
O=C(Nn1cnnc1)c1ccc(OC(F)(F)C(F)C(F)(F)F)cc1 (centres undefined) 7.79%
CCCNC(=S)NNC(=O)c1cc(-c2cccnc2)nc2ccccc12 0.84%
CS(=O)(=O)c1cccc(C(=O)Nc2cccc(S(=O)(=O)N3CCCC3)c2)c1 3.17%
